ALOX15 inhib = blocks human 15-lipoxygenase activity | P16050 | purified 15hLO-1, xylenol orange hydroperoxide absorbance | Potency, µM (doses to about 57.1 µM), without a hit: at the highest dose activity change, negative = inhibition, most hits filed as inhibitors | 1.4% of 74,000 active; note: potency is the fitted concentration of half-maximal effect; % is set by controls: 0 for no effect and ±100 for the full control effect; nearly all actives have a fitted effect of over 55% in size
Target sequence (P16050 whole entry, looked up): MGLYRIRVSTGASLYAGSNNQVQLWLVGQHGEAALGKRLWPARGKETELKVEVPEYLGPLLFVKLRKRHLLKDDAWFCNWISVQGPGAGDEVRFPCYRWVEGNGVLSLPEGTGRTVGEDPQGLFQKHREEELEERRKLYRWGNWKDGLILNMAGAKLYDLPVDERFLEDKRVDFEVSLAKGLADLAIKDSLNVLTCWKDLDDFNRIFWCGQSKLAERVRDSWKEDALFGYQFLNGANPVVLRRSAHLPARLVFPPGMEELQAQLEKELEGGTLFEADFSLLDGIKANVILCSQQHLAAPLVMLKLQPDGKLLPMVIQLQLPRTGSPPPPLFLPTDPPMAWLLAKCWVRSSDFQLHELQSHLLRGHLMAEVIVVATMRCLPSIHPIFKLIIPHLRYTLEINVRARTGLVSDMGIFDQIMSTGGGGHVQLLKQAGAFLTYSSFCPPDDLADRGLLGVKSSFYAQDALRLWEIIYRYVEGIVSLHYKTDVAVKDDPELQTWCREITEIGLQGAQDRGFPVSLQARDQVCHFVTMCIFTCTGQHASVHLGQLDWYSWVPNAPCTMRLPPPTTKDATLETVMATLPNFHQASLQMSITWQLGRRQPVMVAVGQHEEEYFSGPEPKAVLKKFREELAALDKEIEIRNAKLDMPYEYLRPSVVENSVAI
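Compounds were preincubated 15 min at room temperature with 40 nM purified human enzyme (25 mM Hepes pH 7.5, 0.01% Triton X-100); 50 uM arachidonic acid reacted 6 min. Fe-xylenol orange detection, 30 min, absorbance ratio 573/405 nm.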
Tau filament bind = binders of human tau filaments; P10636; recombinant tau filaments, thioflavin S fluorescence, 15 h; filaments grown with octadecylsulfate alongside compound; Potency, µM (doses to about 57.1 µM), without a hit: top-dose activity change, negative = inhibition; 2% of 71,000 active; AID 596;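 note: potency is the fitted concentration of half-maximal effect; % is set by controls: 0 for no effect and ±100 for the full control effect; actives lower thioflavin S fluorescence by blocking filaments or displacing dye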
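Tau 2 uM in ThS buffer dispensed; compound added; 60 uM ODS added (finals 1 uM tau, 30 uM ODS); 15 h 37 C; fluor ex450/em510.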
HBB splice mod = hemoglobin beta splicing modulation | 0.06% of 65,000 active | HBB splicing reporter cell assay, activation; EGFP reporter with mutant IVS2-654 intron; response scale: normalised to 500 nM splice-correcting PNA | Potency, µM (series often up to 46.1 µM), for the others: top-dose activation, most hits filed as activators; note: potency is the fitted concentration of half-maximal effect; 0% is about no effect
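HeLa cells stably expressing EGFP interrupted by mutant beta-globin intron 2 (IVS2-654), 500/well in 2% FCS. Treated with compound for 2 days at 37C. Splicing correction scored as total well GFP intensity (488 nm excitation, 500-520 nm emission); 500 nM antisense PNA served as control.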
Epigenetic mod = epigenetic modulators derepressing GFP locus in mouse cells; Potency, µM (titrated, usually from 46.1 µM), for inactives: at the top dose GFP derepression (activation); AID 597; mouse C127i GFP locus derepression, cytometry, 30 h; 0.09% of 68,000 active; note: % of control where 0% means no effect
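Derepression screen: silenced CMV-GFP reporter in murine C127i cells, 30 h compound incubation at 37 C, washed cells imaged by laser-scanning cytometer to enumerate GFP-expressing objects of 20 to 120 um.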
UbGFP stabilizer = proteasome inhibitors stabilizing ubiquitin-GFP reporter. Potency, µM (series often up to 45.9 µM), inactives show at the highest dose activation (GFP accumulation), hits mostly activators. AID 526. Ubiquitin-GFP reporter cells, proteasome inhibition, GFP fluorescence; response scale: untreated = 0%, 10 µM MG-132 = 100%. 67,000 tested, under 10 active; active = well fitted activation curve with a large enough effect, not every such curve was filed as active; inconclusive = small, poorly fitted or top-dose-only effect, or another doubt; inactive = no such curve, though single readings can be large or run the other way; note: potency is the fitted concentration of half-maximal effect
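Proteasome block read as GFP accumulation: ubiquitin(G76V)-GFP U2OS cells exposed to compound (2.9 nM–46 uM) for 4 hr at 37 C. Normalization used untreated cells as 0% and 10 uM MG-132 as 100%; concentration-response curves fitted.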
Pol III holo inh = blocks replication by bacterial DNA polymerase III holoenzyme | reconstituted DNA polymerase III holoenzyme replication, biochemical | Potency, µM (top dose mostly 57.1 µM), inactives show top-dose activity change, negative = inhibition | 0.25% of 71,000 active; note: potency is the fitted concentration of half-maximal effect; % is set by controls: 0 for no effect and ±100 for the full control effect
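Reconstituted *E. coli* holoenzyme (0.35 nM Pol III, 1 nM beta, 154 nM SSB, 2 nM primase) was preincubated with compound for 15 min at RT. Synthesis on 1.4 nM ssM13Gori ran 35 min, then was stopped with PicoGreen/EDTA and read as dsDNA fluorescence.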
* = called active by the depositor; ? = inconclusive; . = no result given; [ ] = another dose, or the depositor's remark. In the library only some 3.2% were active in any assay of this set; here they are far more common. Unless noted, calls come from the whole dose curve; as a rule, active = well fitted curve in the direction sought with a large enough effect; inconclusive = small, poorly fitted or top-dose-only effect, or another doubt; inactive = no such curve, though single readings can be large; an effect the other way counts as inactive or inconclusive.

SMILES	ALOX15 inhib	Tau filament bind	HBB splice mod	Epigenetic mod	UbGFP stabilizer	Pol III holo inh
N#C/C(=C\c1ccc(O)c(O)c1)C(=O)NCCCNC(=O)/C(C#N)=C/c1ccc(O)c(O)c1	3.2µM*	5%	0%	-1%	-2%	2.5µM*
O=P(c1ccccc1)(c1ccccc1)N1CCCCC1	.	.	.	8%[20.6 µM]	.	.
COc1cc([C@@H](O)CN)ccc1O	10%	3%	2%	3%	0%	-3%
CN1CSC(=S)N(C)C1	4%	5%	1%	6.3µM*	15%	-5%
C[C@@H]1O[C@@H](O[C@H]2C[C@@H](O)[C@]3(CO)[C@@H]4[C@@H](O)C[C@]5(C)[C@H](C6=CC(=O)OC6)CC[C@@]5(O)[C@H]4CC[C@@]3(O)C2)[C@H](O)[C@H](O)[C@@H]1O	-5%	-2%	5%	-2%	0%	-1%
COc1ccc2[nH]c3c(c2c1)CCN=C3C	?	2.5µM*	0%[20.6 µM]	4%[20.6 µM]	-11%[20.5 µM]	-9%[25.6 µM]
[Cl][In]([Cl])[Cl]	?	4%	0%	.	.	32µM*
COc1ccc(N2CCN(CCCN)CC2)cc1	3%	20µM*	3%	3%	-7%	-4%

Source: PubChem BioAssay
